# According to PubChem BioAssay AID2546 (National Center for Advancing Translational Sciences (NCATS), 2010):
# Out of some 310,000 compounds screened, about 11,000 (3.5%) were called active. A call without a number means that no potency is given here. Inconclusive results (about 8%) are left out. Calls come from the whole dose curve; as a rule, active = well fitted inhibition curve with a large enough effect; inconclusive = small, poorly fitted or top-dose-only effect, or effect the other way; inactive = flat fitted curve, though single readings scatter. Only a selection was taken, and actives are over-represented in it overall.
# Assay: VP16 counterscreen qHTS for inhibitors of ROR gamma transcriptional activity;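 note: Gal4-VP16 expression switched on by copper sulfate through the metallothionein promoter; nearly all actives have a fitted effect of over 50% in size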
# Details: Drosophila S2 Gal4-VP16 UAS-luciferase, luminescence, 20 h; series mostly up to 53.6 µM
# Potency is the fitted concentration of half-maximal effect.
row,Compound,Potency
1,Oc1ccc(-n2nnnc2SCc2c(F)cccc2Cl)cc1,inactive
2,CCOCCCn1c(SCC(=O)Nc2cc(OC)ccc2OC)nc2ccccc2c1=O,inactive
3,C/C(=N/NC(=O)c1ccc(Br)o1)c1ccc(C)o1,inactive
4,Cc1cc(=O)[nH]c(Nc2cccc(Br)c2)n1,inactive
5,COc1ccccc1N1CCN(S(=O)(=O)CCNC(=O)c2ccc(OC(C)C)cc2)CC1,inactive
6,Cc1nc2nc(SCC(=O)Nc3cccc(F)c3)[nH]c2cc1Br,inactive
7,Cc1ccccc1OCC(=O)Nc1ccc(S(=O)(=O)N2CCOCC2)cc1,inactive
8,CCOc1ccc(C(=O)NC(=S)Nc2ccc(N3CCOCC3)c(Cl)c2)cc1[N+](=O)[O-],3.98 µM (active)
9,O=C(CN1C(=O)S/C(=C\c2ccccc2Cl)C1=O)NC1C=CS(=O)(=O)C1 (stereo not given),inactive
10,CCN1C(=S)N[C@@H](c2cccc(C(F)(F)F)c2)C(C(=O)OC)=C1C,inactive
11,Cc1cc(OCc2cc(C(=O)NCc3cc(C(C)C)no3)no2)cc(C)c1Cl,inactive
12,COc1ccc(C(=O)NC2CC(C)(C)Cc3c2cnn3-c2ccccc2C)o1 (stereo not given),inactive
13,CCCCNC(=S)N/N=C1\CCCCc2ccccc21,4.47 µM (active)
14,CCCN1CCC(=O)N(C(CSc2ccc(OC)cc2)Cc2ccccc2)CC1 (stereo not given),inactive
15,Cc1cccc(NC(=S)NCCN(C2CCCCC2)C2CCCC2)c1,inactive
16,CCN1CCN(c2cc3nc(C)n(Cc4ccccc4)c(=O)c3cc2NC(=O)c2ccccc2F)CC1,11.2 µM (active)
17,COc1cccc(-c2noc(C3CCCN(C(=O)c4ccc(F)cc4)C3)n2)c1 (stereo not given),inactive
18,Cc1ccc(CSc2nsc(C)c2C#N)cc1,inactive
19,O=C(Nc1ccc(C(=O)NCc2ccccc2Cl)cc1)C1=CSCCO1,inactive
20,CN1c2ccc([N+](=O)[O-])cc2C(C)(C)C12C=Cc1cc(C(=O)O)ccc1O2 (stereo not given),inactive
21,Cc1c(Cl)c([N+](=O)[O-])nn1CCCC(=O)Nc1cc(Cl)ccc1Cl,inactive
22,COc1ccc(-c2nc(SCC(=O)N3CCCC3)n[nH]2)cc1,inactive
23,COC(=O)c1cc(S(=O)(=O)N2CCN(c3cc(C)ccc3C)CC2)c[nH]1,inactive
24,COc1ccc(CN2CN(C(C)C)CSC2=S)cc1,inactive
25,CC(C)Cc1nnc(NC(=O)CN2C(=O)NC3(CCCCC3)C2=O)s1,inactive
26,Cc1cc(SCc2c(F)cccc2Cl)nc(=O)[nH]1,inactive
27,CCOC(=O)c1c(-c2ccccc2)oc2ccc(OCC(N)=O)cc12,inactive

row,Compound,Potency
1,CC1COc2ccccc2N1C(=O)c1ccc(F)cc1 (stereo not given),inactive
2,Cc1ccc(SCC(=O)Nc2ncc(C)s2)cc1,inactive
3,O=C(N/N=C/c1ccc2c(c1)OCO2)c1ccc(Cn2cc([N+](=O)[O-])cn2)o1,inactive
4,O=C(c1ccccc1)N1N=C(c2ccccc2O)CC1c1ccc(Br)cc1 (stereo not given),inactive
5,CCN1CC(CN(C)Cc2nc(-c3ccc(Cl)cc3)no2)CC1=O (stereo not given),10 µM (active)
6,Cc1ccc(NS(=O)(=O)c2ccc(C)c(NC(=O)COc3ccc4ccccc4c3)c2)c(C)c1,inactive
7,C/C(=N\NC(=S)NCc1ccccc1)C1CCCCC1,1 µM (active)
8,COc1ccccc1N1CCN(S(=O)(=O)c2ccc3c(c2)NC(=O)CS3)CC1,inactive
9,COc1ccc2oc(C(=O)NCc3ccco3)c(C)c2c1,inactive
10,S=C(NCCC1=CCCCC1)Nc1ccccc1,5.62 µM (active)
11,Cc1ccc(S(=O)(=O)c2c[nH]c3ccc(C)cc3c2=O)cc1,inactive
12,CCOC(=O)C1=C(c2ccc(OC)cc2)C(=O)c2ccccc2C1=O,4.47 µM (active)
13,Cc1cccc(C(=O)NC(=S)N2CCN(c3ccc([N+](=O)[O-])cc3)CC2)c1,1 µM (active)
14,O=C(Cn1cnc2ccccc21)Nc1ccccc1-c1ccccc1,inactive
15,COc1ccc(Cl)cc1CSc1ncn[nH]1,inactive
16,Cc1cc(O)cc(O)c1C(=O)Cc1cnn(-c2ccccc2)c1,0.355 µM (active)
17,CCc1ccc(NC(=O)Cn2nc(C)c([N+](=O)[O-])c2C)cc1,inactive
18,COc1ccc(OCC(=O)Nc2ccc(N3CCC(C)CC3)cc2)cc1,inactive
19,Cc1cc(-c2n[nH]c(=S)n2/N=C/c2ccco2)n[nH]1,inactive
20,O=C(c1cc(C(F)(F)F)cc(C(F)(F)F)c1)N1CCC[C@@]2(CCN(c3ccccn3)C2)C1,inactive
21,O=C(CCc1ccccc1)NCc1cccnc1,inactive
22,Cc1cccc(C(=O)NNC(=O)c2cccc([N+](=O)[O-])c2)c1,inactive
23,CCn1c(NC(=O)c2nn(C)cc2Br)nc2ccccc21,5.01 µM (active)
24,Fc1ccc(CSc2nnc(-c3cc4c(s3)-c3ccccc3CC4)o2)cc1,inactive
25,Cc1ccc(OCCOCCOc2ccc(Br)cc2/C=N\NC(=O)c2ccncc2)cc1,25.1 µM (active)
26,Cc1ccccc1C(=O)Nc1ccc(N2CCCCCC2)cc1,inactive
27,CC1CC(C)CN(S(=O)(=O)c2cccc3nonc23)C1 (stereo not given),inactive

row,Compound,Potency
1,O=C(COc1ccc(Br)cc1F)NC1CCN(Cc2ccccc2)CC1,inactive
2,Cc1ccc(C)c(N2CCN(C(=O)CCCCn3c(=O)[nH]c4ccccc4c3=O)CC2)c1,inactive
3,O=C(NNc1cc(Cl)ccc1Cl)c1cccnc1Cl,inactive
4,Cc1cccc(OC(C)C(=O)N2CCc3ccccc3C2)c1 (stereo not given),inactive
5,NC(=O)CC(NC(=O)Cc1ccc(Br)cc1)c1ccc(NC2CC3CCC2C3)c([N+](=O)[O-])c1 (stereo not given),inactive
6,O=C(NCc1ccc(Cl)cc1)NCc1ccc(Cl)cc1,inactive
7,O=C(NCc1ccccc1Cl)C1CCN(S(=O)(=O)c2cccc3nonc23)CC1,inactive
8,Cc1c(CN2CC[C@@H](N3CCN(c4ccccn4)CC3)[C@H](O)C2)[nH]c2ccc(F)cc12,inactive
9,COc1ccc(-n2nc(C(=O)NCC(=O)N3CCN(c4ccccc4OC)CC3)c3ccccc3c2=O)c(OC)c1,inactive
10,Cc1cnc(NC(=O)CSc2c(Cl)cccc2Cl)s1,inactive
11,Cc1cc(N/N=C\c2ccc(Br)cc2)nc(-n2nc(C)cc2C)n1,1.41 µM (active)
12,Cc1ccc(S(=O)(=O)Oc2ccc(/C=N/NC(=O)c3ccncc3)cc2)cc1,inactive
13,CC(C)[C@H](NC(=O)N1CCn2c1nc1ccccc12)C(=O)NCCc1ccccc1,inactive
14,COc1ccc(C(=O)Nc2ccc(N3CCC(C)CC3)cc2)cc1Br,inactive
15,COc1ccc(-c2cc(=O)oc3cc(OC(C)C(=O)Nc4ccc(CN5CCOCC5)cc4)ccc23)cc1 (stereo not given),inactive
16,COc1cc(C(=O)NCc2cc3cc(Cl)ccc3n2C)cc(OC)c1OC,inactive
17,Cc1ccccc1C(=O)N1CCN(c2ccc(NC(=O)c3cccs3)cc2)CC1,inactive
18,O=C(NCCc1nnc2ccc(SCC(=O)N3CCOCC3)nn12)c1ccccc1,inactive
19,CCN1CCN(C(c2cccnc2)c2cc(Cl)c3cccnc3c2O)CC1 (stereo not given),5.01 µM (active)
20,CCCn1c(NC(=O)C23CC4CC(CC(O)(C4)C2)C3)nc2ccccc21,5.62 µM (active)
21,CCCCCNC(=O)Cc1ccc(OC)cc1,inactive
22,Cc1c(CCC(=O)N[C@@H](CC(C)C)C(=O)O)c(=O)oc2c(C)c3oc4c(c3cc12)CCCC4,inactive
23,O=C(Cc1ccccc1)NCc1ccc(F)cc1,inactive
24,O=C(NCCOc1ccccc1)c1ccccc1,inactive
25,CC1CC(=S)Nc2ccccc2N1Cc1ccccc1 (stereo not given),3.16 µM (active)
26,Fc1ccc(/C=N/n2c(COc3ccccc3)n[nH]c2=S)cc1,inactive
27,Cc1cccc(N(C)C(=O)CN2C(=O)COc3ccc(S(=O)(=O)N4CCCCCC4)cc32)c1,inactive

row,Compound,Potency
1,O=c1[nH]c2cccnc2n1-c1ccc([N+](=O)[O-])cc1,inactive
2,CCC(C)(C)NC(=O)C(c1ccc(O)cc1)N(Cc1ccco1)C(=O)CCC(=O)Nc1ccccn1 (stereo not given),inactive
3,COc1ccc(C(=O)CSc2nnc(-c3ccco3)o2)cc1,inactive
4,Cc1[nH]nc(-c2ccc(OCc3cnn(-c4ccccc4)c3)cc2O)c1Oc1ccc(Cl)cc1,3.98 µM (active)
5,COc1ccccc1N1CCN(C(=O)c2cc(=O)c3cc(C)cc(C)c3o2)CC1,inactive
6,CCOC(=O)c1ccc(NC(=O)c2cc(=O)[nH]c3ccccc23)cc1,inactive
7,CC(=O)Nc1cccc(C(=O)Nc2nc(C)cs2)c1,inactive
8,Cc1ccc2oc(C(=O)N3CCN(C)C[C@@H]3C(C)C)c(C)c2c1,inactive
9,COc1cccc(N(C(=O)c2snc(C(N)=O)c2N)C(C(=O)NCC2CCCO2)c2c[nH]c3ccccc23)c1 (stereo not given),inactive
10,COC(=O)C1[C@H]2SC(C)(C)C(C(=O)OC)N2C(=O)N1Cc1nc2ccccc2s1 (stereo not given in full),inactive
11,CN(C)S(=O)(=O)c1cccc(NC(=S)NCc2ccc3c(c2)OCO3)c1,inactive
12,Cc1cc(O)ccc1-c1cnc2ccccc2n1,inactive
13,Cc1cccc(CNS(=O)(=O)c2ccc(-c3cnc(C4CC4)o3)cc2)c1,inactive
14,Cc1cc(C)cc(C(=O)OCC(=O)NCCNC(=O)COC(=O)c2cc(C)cc(C)c2)c1,0.0891 µM (active)
15,Cc1ccc(-c2csc(NNC(=O)c3ccccc3)n2)cc1,7.08 µM (active)
16,O=C1CCN(C(=S)NCCc2ccccc2)CC1,inactive
17,O=C(CCCN1C(=O)/C(=C/c2ccco2)SC1=S)Nc1ccccc1,12.6 µM (active)
18,CCn1cc(C(=O)NCCC(=O)NCCO)c(=O)c2cc3c(cc21)OCO3,inactive
19,COc1c(Cl)cc(C(=O)Nc2ccc(Cl)cn2)cc1Cl,inactive
20,S=c1[nH]nc(-c2ccco2)n1/N=C/c1ccccc1,inactive
21,COc1cccc(/C=N/NC(=O)c2[nH]nc3c2CCc2ccccc2-3)c1O,0.794 µM (active)
22,CCOC(=O)c1ccccc1NC(=O)CC1Nc2ccccc2NC1=O (stereo not given),inactive
23,CC(=N\NC(=O)c1cc(Br)ccc1O)/C(=N/O)C(=O)Nc1ccccc1,11.2 µM (active)
24,CCc1ccc2c(c1)C(c1ccc([N+](=O)[O-])cc1)=NNC(c1ccccc1)=N2,inactive
